Measurements: PubChem BioAssay (NCI)
The panel holds about 83,000 compounds, 20% with a hit somewhere; the sample as a whole holds those more often.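 Plates (96-well) were seeded with cells, treated with compound at one concentration, and incubated for 48 hours before percent growth was determined.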 Unmarked numbers belong to inactive results. The source made the active and inactive calls. The calls were made as follows: active = growth percent below 10; inactive = the rest.

What follows are molecules tested on HS 578T breast (assay: NCI-60 one-dose screen, 48 h (100 = growth as untreated, 0 = no growth, -100 = all killed)). Conditions: 10 µM unless noted.
With `CC(=O)N(CC(O)CO)c1c(I)c(C(=O)NCCO)c(I)c(C(=O)NCC(O)CO)c1I` (centres undefined) the growth was 116%.
`CCCCCCCCCCCCSC1=CC(=O)C=CC1=O` was tested, and the growth was 63.8%.
`CC(C)NCC(O)COc1ccc(CCOCC2CC2)cc1` (centres undefined) gave a growth of 109%.
`COc1ccc(-c2csc3c2-n2cccc2C3=O)cc1O` was tested, and the growth was 32.7%.
Molecule `O=C1OCC2=C1C(c1ccc3c(c1)OCO3)CC(=O)N2c1cccc(Cl)c1` (centres undefined) has a growth of 94.5%.
For `COc1cc2nc(N3CCC[C@H](NC4=CC(=O)c5ccccc5C4=O)C3)nc(N)c2cc1OC`, the growth was -49.1% (active).
With `CC1SC(c2ccc(Cl)cc2)N(CCc2cccs2)C1=O` (centres undefined) the growth was -16% (active).
In the case of `C[C@@H](Oc1cc(-c2cnn(C3CC4(CNC4)C3)c2)cnc1N)c1c(Cl)ccc(F)c1Cl`, the growth is reported as 41.6%.
With `CCOC(=O)C(CC(c1ccccc1)N1CCCCC1)[N+](=O)[O-]` (centres undefined) the growth was 98.6%.
Work on `O=C1CC(c2ccsc2)c2snc(-c3ccc(Cl)cc3)c2N1` (centres undefined) yielded a growth of 46%.

These molecules were tested on NCI/ADR-RES ovarian in the same assay as above. Conditions: 10 µM unless noted.
Work on `O=C(Nc1ccccc1)Oc1cccc2cccnc12` yielded a growth of 78.5%.
With `O=c1[nH]c(-c2ccccn2)nc2sc3c(c12)CCCCCC3` the growth was 24.6%.
`COc1ccc(-c2nc3sc(C)nn3c2-c2nc3cc(C)c(C)cc3[nH]2)cc1` gave a growth of 86.6%.
`O=C(C[Si](CC(=O)c1cccc(C(F)(F)F)c1)CC(=O)c1cccc(C(F)(F)F)c1)c1cccc(C(F)(F)F)c1` gave a growth of 78.4%.
With `Cc1ccc(C2SCC(=O)N2NC(=O)c2[nH]c3ccc(F)cc3c2-c2ccccc2)cc1` (centres undefined) the growth was 92%.
With `O=C1/C(=C/c2ccc(Oc3ccccc3)cc2)N=C(c2ccccc2)N1CCc1cccs1` the growth was 83.9%.
`COc1ccc(Nc2[nH]n(C3=Nc4ccccc4Sc4ccccc43)c(=O)c2C#N)cc1` showed a growth of 45.2%.
In the case of `FC(F)(F)c1cc(CNc2ncc(Br)c(Cl)n2)cc(C(F)(F)F)c1`, the growth is reported as 93.2%.
For `COc1cc(CNCCCN2C(=O)c3ccc4c5c(ccc(c35)C2=O)C(=O)N(CCCNCc2cc(OC)c(OC)c(OC)c2)C4=O)cc(OC)c1OC`, the growth was 71.1%.
In the case of `CCCCc1ccc(C(O)(CCN2CC3CCC(CC3)C2)c2ccccc2)cc1` (centres undefined), the growth is reported as 98.3%.
Work on `Oc1cccc(Nc2nc(-c3ccccn3)cs2)c1` yielded a growth of 94.6%.
Work on `O=C(O)CCN1CCN(c2cccc(Cl)c2)CC1` yielded a growth of 112%.
Molecule `CCCCC(CCCC)(S(=O)(=O)CC)S(=O)(=O)CC` has a growth of 102%.
Molecule `COc1ccc(/C=C2\CN(Cc3cn(CCCNc4ccnc5cc(Cl)ccc45)nn3)C/C(=C\c3ccc(OC)cc3)C2=O)cc1` has a growth of 50.7%.
`Cn1c2c(cc(S(=O)(=O)c3ccccc3)c1=O)CCc1c-2cnn1-c1cccc(Cl)c1` gave a growth of 90.6%.
In the case of `CCOc1ccc(-c2cnnn2-c2nonc2-n2cccc2)cc1`, the growth is reported as -5.39% (active).
Work on `Cc1nn(-c2ccccc2)c2nc3nc4c(c(N)c3c(-c3ccc(Cl)cc3)c12)CCC4` yielded a growth of 95.2%.
In the case of `COc1ncnc2c1ncn2C/C(Br)=C(\Br)CCl`, the growth is reported as -40.4% (active).
Molecule `O=c1nc(NO)[nH]c(=O)n1Cc1ccc(F)cc1` has a growth of 107%.
`CCN(CC)CCCNc1ccc(C)c2sc3ccccc3c(=O)c12` was tested, and the growth was 58.4%.
Molecule `Cn1cc(C(=O)NCCC(=N)N)cc1NC(=O)CN=C(N)N` has a growth of 94.2%.
`Cc1cc(=O)c2c(C)ccc(C)c2[nH]1` gave a growth of 100%.
`COc1ccc(OC2=C(C#N)C(=N)N3c4ccccc4Sc4ccccc4C3N2)cc1` (centres undefined) was tested, and the growth was 85.2%.
In the case of `O=c1onc(-c2ccccc2)c2ccccc12`, the growth is reported as 103%.
With `O=C1C(Cl)=C(NCCCN2CCOCC2)C(=O)c2ccccc21` the growth was 99.1%.
`CCCCc1ccc(NC(=O)C(F)(F)F)cc1` showed a growth of 103%.
`COc1ccc2nc(-n3nc(C)cc3C)c(-n3nc(C)cc3C)nc2c1` gave a growth of 100%.

These molecules were tested on T-47D breast in the same assay as above. Conditions: 10 µM.
`O=C(Nc1ccccc1)Oc1cccc2cccnc12` was tested, and the growth was 31.5%.
`O=c1[nH]c(-c2ccccn2)nc2sc3c(c12)CCCCCC3` was tested, and the growth was 42.6%.
Work on `CC(=O)N(CC(O)CO)c1c(I)c(C(=O)NCCO)c(I)c(C(=O)NCC(O)CO)c1I` (centres undefined) yielded a growth of 101%.
For `COc1ccc(-c2nc3sc(C)nn3c2-c2nc3cc(C)c(C)cc3[nH]2)cc1`, the growth was 95.4%.
`O=C(C[Si](CC(=O)c1cccc(C(F)(F)F)c1)CC(=O)c1cccc(C(F)(F)F)c1)c1cccc(C(F)(F)F)c1` gave a growth of 98.7%.
For `Cc1ccc(C2SCC(=O)N2NC(=O)c2[nH]c3ccc(F)cc3c2-c2ccccc2)cc1` (centres undefined), the growth was 91.3%.
Molecule `CCCCCCCCCCCCSC1=CC(=O)C=CC1=O` has a growth of 30.6%.
`O=C1/C(=C/c2ccc(Oc3ccccc3)cc2)N=C(c2ccccc2)N1CCc1cccs1` was tested, and the growth was 83.9%.
`COc1ccc(Nc2[nH]n(C3=Nc4ccccc4Sc4ccccc43)c(=O)c2C#N)cc1` gave a growth of 17.9%.
`FC(F)(F)c1cc(CNc2ncc(Br)c(Cl)n2)cc(C(F)(F)F)c1` gave a growth of 89.8%.
`COc1cc(CNCCCN2C(=O)c3ccc4c5c(ccc(c35)C2=O)C(=O)N(CCCNCc2cc(OC)c(OC)c(OC)c2)C4=O)cc(OC)c1OC` was tested, and the growth was -56.9% (active).
For `CCCCc1ccc(C(O)(CCN2CC3CCC(CC3)C2)c2ccccc2)cc1` (centres undefined), the growth was 73.8%.
`CC(C)NCC(O)COc1ccc(CCOCC2CC2)cc1` (centres undefined) showed a growth of 103%.
For `Oc1cccc(Nc2nc(-c3ccccn3)cs2)c1`, the growth was 87.3%.
Molecule `O=C(O)CCN1CCN(c2cccc(Cl)c2)CC1` has a growth of 98.3%.
`CCCCC(CCCC)(S(=O)(=O)CC)S(=O)(=O)CC` gave a growth of 101%.
`COc1ccc(/C=C2\CN(Cc3cn(CCCNc4ccnc5cc(Cl)ccc45)nn3)C/C(=C\c3ccc(OC)cc3)C2=O)cc1` gave a growth of 102%.
In the case of `Cn1c2c(cc(S(=O)(=O)c3ccccc3)c1=O)CCc1c-2cnn1-c1cccc(Cl)c1`, the growth is reported as 64.4%.
Molecule `CCOc1ccc(-c2cnnn2-c2nonc2-n2cccc2)cc1` has a growth of 49%.
`COc1ccc(-c2csc3c2-n2cccc2C3=O)cc1O` was tested, and the growth was 79.6%.
Molecule `O=C1OCC2=C1C(c1ccc3c(c1)OCO3)CC(=O)N2c1cccc(Cl)c1` (centres undefined) has a growth of 103%.
For `COc1cc2nc(N3CCC[C@H](NC4=CC(=O)c5ccccc5C4=O)C3)nc(N)c2cc1OC`, the growth was -56.2% (active).
In the case of `CC1SC(c2ccc(Cl)cc2)N(CCc2cccs2)C1=O` (centres undefined), the growth is reported as 9.51% (active).
For `C[C@@H](Oc1cc(-c2cnn(C3CC4(CNC4)C3)c2)cnc1N)c1c(Cl)ccc(F)c1Cl`, the growth was 43.3%.
`Cc1nn(-c2ccccc2)c2nc3nc4c(c(N)c3c(-c3ccc(Cl)cc3)c12)CCC4` showed a growth of 102%.
With `COc1ncnc2c1ncn2C/C(Br)=C(\Br)CCl` the growth was 1.25% (active).
`CCOC(=O)C(CC(c1ccccc1)N1CCCCC1)[N+](=O)[O-]` (centres undefined) was tested, and the growth was 59.1%.
For `O=c1nc(NO)[nH]c(=O)n1Cc1ccc(F)cc1`, the growth was 97%.
`CCN(CC)CCCNc1ccc(C)c2sc3ccccc3c(=O)c12` showed a growth of 43.7%.
Work on `Cn1cc(C(=O)NCCC(=N)N)cc1NC(=O)CN=C(N)N` yielded a growth of 110%.
`Cc1cc(=O)c2c(C)ccc(C)c2[nH]1` gave a growth of 96.1%.
Work on `COc1ccc(OC2=C(C#N)C(=N)N3c4ccccc4Sc4ccccc4C3N2)cc1` (centres undefined) yielded a growth of 87%.
`O=c1onc(-c2ccccc2)c2ccccc12` showed a growth of 97.8%.
For `O=C1C(Cl)=C(NCCCN2CCOCC2)C(=O)c2ccccc21`, the growth was 102%.
With `CCCCc1ccc(NC(=O)C(F)(F)F)cc1` the growth was 87.1%.
`O=C1CC(c2ccsc2)c2snc(-c3ccc(Cl)cc3)c2N1` (centres undefined) showed a growth of 30.6%.
Work on `COc1ccc2nc(-n3nc(C)cc3C)c(-n3nc(C)cc3C)nc2c1` yielded a growth of 105%.
